# Legend:
# Experiment in all cases: DAPPL (digital affinity profiling via proximity ligation, sequencing); 10 mM Tris-HCl pH 7.5, 50 mM NaCl, 1 mM DTT, 4% glycerol, room temperature, 30 min; GST-TFs on glutathione beads, 16-mer random dsDNA library, 0.1% formaldehyde crosslink after washing; high values mean tight binding
# FLI1 = target: T1, FLI1 (Homo sapiens, UniProt Q01543 1-452); conditions: protein: recombinant; tags: N-terminal GST; dsDNA, one strand shown
# T1 sequence: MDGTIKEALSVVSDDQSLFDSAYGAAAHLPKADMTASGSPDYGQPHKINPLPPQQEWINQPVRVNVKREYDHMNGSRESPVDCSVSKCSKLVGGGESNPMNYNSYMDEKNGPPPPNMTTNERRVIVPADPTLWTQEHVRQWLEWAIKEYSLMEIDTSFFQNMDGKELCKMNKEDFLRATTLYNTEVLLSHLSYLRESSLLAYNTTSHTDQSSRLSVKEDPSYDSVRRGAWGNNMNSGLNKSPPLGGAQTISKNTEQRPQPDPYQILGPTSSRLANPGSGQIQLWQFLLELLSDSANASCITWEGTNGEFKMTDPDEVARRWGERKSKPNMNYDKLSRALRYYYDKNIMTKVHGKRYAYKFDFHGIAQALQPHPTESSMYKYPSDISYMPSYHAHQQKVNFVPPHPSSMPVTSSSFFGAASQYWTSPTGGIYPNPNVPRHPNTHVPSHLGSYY
# Summary of the method: (§1)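 A tag-only sample was pooled with DNA-barcoded human transcription factors that had been expressed in yeast as GST fusions and captured on glutathione beads. The pools were incubated for 30 min at room temperature with 200 nmole of a random double-stranded 16-mer DNA library in Tris/NaCl/DTT/glycerol buffer, then washed, crosslinked with 0.1% formaldehyde, proximity-ligated (BsaI/T4 ligase, 1 h, 37 °C), PCR-amplified and sequenced on an Illumina NextSeq500. Binding signal is each hexamer's read frequency for a factor divided by its frequency for the tag-only sample.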
# ELK1 = target: T2, ELK1 (Homo sapiens, UniProt P19419 1-428); conditions: protein: recombinant; tags: N-terminal GST; dsDNA, one strand shown
# T2 sequence: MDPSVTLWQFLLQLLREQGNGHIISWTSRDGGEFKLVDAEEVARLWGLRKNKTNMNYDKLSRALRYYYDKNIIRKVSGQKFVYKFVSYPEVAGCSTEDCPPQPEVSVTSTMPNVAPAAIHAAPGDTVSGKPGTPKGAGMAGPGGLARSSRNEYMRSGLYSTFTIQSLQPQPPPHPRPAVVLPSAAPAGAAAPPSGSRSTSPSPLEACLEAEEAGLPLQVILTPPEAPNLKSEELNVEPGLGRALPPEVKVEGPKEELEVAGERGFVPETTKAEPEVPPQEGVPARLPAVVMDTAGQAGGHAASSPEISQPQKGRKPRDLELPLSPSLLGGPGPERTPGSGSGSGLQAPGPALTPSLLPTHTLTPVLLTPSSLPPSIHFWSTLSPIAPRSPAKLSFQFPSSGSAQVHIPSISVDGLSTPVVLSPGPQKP
# Summary of the method: as §1
# GABPA = target: T3, GABPA (Homo sapiens, UniProt Q06546 1-454); conditions: protein: recombinant; tags: N-terminal GST; dsDNA, one strand shown
# T3 sequence: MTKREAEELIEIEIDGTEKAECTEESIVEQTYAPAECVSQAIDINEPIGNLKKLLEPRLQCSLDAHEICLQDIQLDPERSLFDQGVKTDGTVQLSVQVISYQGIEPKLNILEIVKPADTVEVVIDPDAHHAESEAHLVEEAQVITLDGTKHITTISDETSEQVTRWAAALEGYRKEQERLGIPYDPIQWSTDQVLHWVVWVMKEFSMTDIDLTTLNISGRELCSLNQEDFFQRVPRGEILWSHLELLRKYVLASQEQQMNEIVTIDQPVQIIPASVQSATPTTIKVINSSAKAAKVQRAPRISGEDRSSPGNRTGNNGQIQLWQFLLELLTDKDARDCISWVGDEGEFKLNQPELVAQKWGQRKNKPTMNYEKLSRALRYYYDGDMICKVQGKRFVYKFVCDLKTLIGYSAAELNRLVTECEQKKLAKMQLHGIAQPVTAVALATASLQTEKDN
# Summary of the method: as §1
# ERG = target: T4, ERG (Homo sapiens, UniProt P11308 1-479); conditions: protein: recombinant; tags: N-terminal GST; dsDNA, one strand shown
# T4 sequence: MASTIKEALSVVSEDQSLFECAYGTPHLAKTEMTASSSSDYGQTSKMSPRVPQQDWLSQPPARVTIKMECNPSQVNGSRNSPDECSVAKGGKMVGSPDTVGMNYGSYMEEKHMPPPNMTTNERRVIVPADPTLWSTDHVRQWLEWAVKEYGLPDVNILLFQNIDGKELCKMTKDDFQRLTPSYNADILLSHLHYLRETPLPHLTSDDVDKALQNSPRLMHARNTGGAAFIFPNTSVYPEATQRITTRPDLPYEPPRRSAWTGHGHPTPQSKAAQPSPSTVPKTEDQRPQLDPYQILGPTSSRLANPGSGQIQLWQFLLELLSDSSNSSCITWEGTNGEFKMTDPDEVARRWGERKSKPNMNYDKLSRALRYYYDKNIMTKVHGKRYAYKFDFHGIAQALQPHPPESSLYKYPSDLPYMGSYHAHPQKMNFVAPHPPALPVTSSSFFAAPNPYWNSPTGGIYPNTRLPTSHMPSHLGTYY
# Summary of the method: as §1
# ELF1 = ELF1 (Homo sapiens, UniProt P32519 1-619); conditions: protein: recombinant; tags: N-terminal GST; dsDNA, one strand shown
# Summary of the method: as §1
# EHF = target: T5, EHF (Homo sapiens, UniProt Q9NZC4 1-300); conditions: protein: recombinant; tags: N-terminal GST; dsDNA, one strand shown
# T5 sequence: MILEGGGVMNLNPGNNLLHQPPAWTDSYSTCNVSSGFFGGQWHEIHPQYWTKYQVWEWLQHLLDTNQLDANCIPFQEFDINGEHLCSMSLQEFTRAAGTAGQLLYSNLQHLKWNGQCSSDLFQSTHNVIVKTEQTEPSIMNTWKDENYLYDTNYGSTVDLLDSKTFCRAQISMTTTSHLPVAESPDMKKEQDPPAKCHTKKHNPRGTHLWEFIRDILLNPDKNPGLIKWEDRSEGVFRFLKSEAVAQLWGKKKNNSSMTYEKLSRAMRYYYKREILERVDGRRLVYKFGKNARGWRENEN
# Summary of the method: as §1
# SPI1 = SPI1 (Homo sapiens, UniProt P17947 1-270); conditions: protein: recombinant; tags: N-terminal GST; dsDNA, one strand shown
# Summary of the method: as §1
# SPIB = SPIB (Homo sapiens, UniProt Q01892 1-262); conditions: protein: recombinant; tags: N-terminal GST; dsDNA, one strand shown
# Summary of the method: as §1
# ELK3 = target: T6, ELK3 (Homo sapiens, UniProt P41970 1-407); conditions: protein: recombinant; tags: N-terminal GST; dsDNA, one strand shown
# T6 sequence: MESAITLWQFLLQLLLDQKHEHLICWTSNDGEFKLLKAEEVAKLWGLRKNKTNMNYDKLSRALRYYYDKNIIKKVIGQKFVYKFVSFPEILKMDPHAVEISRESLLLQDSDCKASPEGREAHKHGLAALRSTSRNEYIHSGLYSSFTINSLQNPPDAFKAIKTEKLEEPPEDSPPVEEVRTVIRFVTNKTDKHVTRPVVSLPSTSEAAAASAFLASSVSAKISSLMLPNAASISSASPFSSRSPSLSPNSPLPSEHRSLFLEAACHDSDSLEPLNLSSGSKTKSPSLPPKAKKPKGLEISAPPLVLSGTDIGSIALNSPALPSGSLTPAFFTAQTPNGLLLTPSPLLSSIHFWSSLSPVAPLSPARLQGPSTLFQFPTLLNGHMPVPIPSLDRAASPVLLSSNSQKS
# Summary of the method: as §1
# FEV = target: T7, FEV (Homo sapiens, UniProt Q99581 1-238); conditions: protein: recombinant; tags: N-terminal GST; dsDNA, one strand shown
# T7 sequence: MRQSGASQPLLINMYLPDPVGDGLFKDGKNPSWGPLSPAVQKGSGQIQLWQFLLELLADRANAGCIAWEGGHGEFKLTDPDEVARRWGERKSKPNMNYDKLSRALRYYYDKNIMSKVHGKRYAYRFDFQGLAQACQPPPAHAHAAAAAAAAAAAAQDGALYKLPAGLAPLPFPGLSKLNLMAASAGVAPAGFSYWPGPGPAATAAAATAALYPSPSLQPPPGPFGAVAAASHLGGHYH
# Summary of the method: as §1
# ETV5 = ETV5 (Homo sapiens, UniProt P41161 1-510); conditions: protein: recombinant; tags: N-terminal GST; dsDNA, one strand shown
# Summary of the method: as §1
# HSF1 = HSF1 (Homo sapiens, UniProt Q00613 1-529); conditions: protein: recombinant; tags: N-terminal GST; chain copies: 3; dsDNA, one strand shown
# Summary of the method: as §1
# SPIC = target: T8, SPIC (Homo sapiens, UniProt Q8N5J4 1-248); conditions: protein: recombinant; tags: N-terminal GST; dsDNA, one strand shown
# T8 sequence: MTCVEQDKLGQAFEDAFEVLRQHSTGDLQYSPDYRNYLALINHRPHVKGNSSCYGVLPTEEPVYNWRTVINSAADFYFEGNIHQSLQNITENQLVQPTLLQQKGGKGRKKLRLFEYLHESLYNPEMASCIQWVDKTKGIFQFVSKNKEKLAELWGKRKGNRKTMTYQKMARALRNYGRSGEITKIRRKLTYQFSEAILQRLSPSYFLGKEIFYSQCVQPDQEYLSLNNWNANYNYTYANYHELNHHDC
# Summary of the method: as §1
# ELF4 = ELF4 (Homo sapiens, UniProt Q99607 1-663); conditions: protein: recombinant; tags: N-terminal GST; dsDNA, one strand shown
# Summary of the method: as §1
# ELK4 = target: T9, ELK4 (Homo sapiens, UniProt P28324-2 1-405); conditions: protein: recombinant; tags: N-terminal GST; dsDNA, one strand shown
# T9 sequence: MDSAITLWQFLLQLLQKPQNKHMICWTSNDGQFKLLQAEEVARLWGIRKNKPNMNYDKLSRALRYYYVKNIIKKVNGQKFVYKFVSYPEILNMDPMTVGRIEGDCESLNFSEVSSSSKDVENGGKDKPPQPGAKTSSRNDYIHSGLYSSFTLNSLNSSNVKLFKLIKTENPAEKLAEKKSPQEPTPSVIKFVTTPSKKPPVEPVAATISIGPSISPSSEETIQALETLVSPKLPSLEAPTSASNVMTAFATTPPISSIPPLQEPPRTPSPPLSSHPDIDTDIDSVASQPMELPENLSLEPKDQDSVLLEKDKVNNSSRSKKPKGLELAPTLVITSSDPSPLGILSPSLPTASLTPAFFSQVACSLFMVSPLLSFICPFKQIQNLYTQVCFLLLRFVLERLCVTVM
# Summary of the method: as §1
# ETV2 = target: T10, ETV2 (Homo sapiens, UniProt O00321 1-342); conditions: protein: recombinant; tags: N-terminal GST; dsDNA, one strand shown
# T10 sequence: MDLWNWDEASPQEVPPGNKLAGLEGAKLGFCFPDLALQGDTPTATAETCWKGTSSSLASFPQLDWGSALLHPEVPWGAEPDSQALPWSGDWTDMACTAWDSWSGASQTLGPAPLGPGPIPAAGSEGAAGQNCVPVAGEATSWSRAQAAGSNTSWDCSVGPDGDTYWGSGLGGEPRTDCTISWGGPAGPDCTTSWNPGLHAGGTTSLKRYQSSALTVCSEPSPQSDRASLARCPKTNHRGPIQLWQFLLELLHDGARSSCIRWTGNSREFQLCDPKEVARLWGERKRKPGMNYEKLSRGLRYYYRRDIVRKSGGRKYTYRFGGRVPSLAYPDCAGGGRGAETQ
# Summary of the method: as §1
# ELF3 = target: T11, ELF3 (Homo sapiens, UniProt P78545 1-371); conditions: protein: recombinant; tags: N-terminal GST; dsDNA, one strand shown
# T11 sequence: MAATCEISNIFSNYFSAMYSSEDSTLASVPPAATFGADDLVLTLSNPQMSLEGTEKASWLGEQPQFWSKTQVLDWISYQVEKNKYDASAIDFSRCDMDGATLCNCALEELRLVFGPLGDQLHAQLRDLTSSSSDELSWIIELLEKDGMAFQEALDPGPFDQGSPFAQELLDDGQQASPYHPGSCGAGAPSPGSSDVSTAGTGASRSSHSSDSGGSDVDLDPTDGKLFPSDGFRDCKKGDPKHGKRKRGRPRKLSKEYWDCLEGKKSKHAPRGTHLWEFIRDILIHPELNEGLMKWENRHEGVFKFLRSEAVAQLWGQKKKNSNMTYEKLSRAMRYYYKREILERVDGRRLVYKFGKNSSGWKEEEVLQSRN
# Summary of the method: as §1
# CRX = CRX (Homo sapiens, UniProt O43186 1-299); conditions: protein: recombinant; tags: N-terminal GST; dsDNA, one strand shown
# Summary of the method: as §1
# ETV1 = ETV1 (Homo sapiens, UniProt P50549 1-477); conditions: protein: recombinant; tags: N-terminal GST; dsDNA, one strand shown
# Summary of the method: as §1
# Chain of ELF4 (Q99607 whole entry): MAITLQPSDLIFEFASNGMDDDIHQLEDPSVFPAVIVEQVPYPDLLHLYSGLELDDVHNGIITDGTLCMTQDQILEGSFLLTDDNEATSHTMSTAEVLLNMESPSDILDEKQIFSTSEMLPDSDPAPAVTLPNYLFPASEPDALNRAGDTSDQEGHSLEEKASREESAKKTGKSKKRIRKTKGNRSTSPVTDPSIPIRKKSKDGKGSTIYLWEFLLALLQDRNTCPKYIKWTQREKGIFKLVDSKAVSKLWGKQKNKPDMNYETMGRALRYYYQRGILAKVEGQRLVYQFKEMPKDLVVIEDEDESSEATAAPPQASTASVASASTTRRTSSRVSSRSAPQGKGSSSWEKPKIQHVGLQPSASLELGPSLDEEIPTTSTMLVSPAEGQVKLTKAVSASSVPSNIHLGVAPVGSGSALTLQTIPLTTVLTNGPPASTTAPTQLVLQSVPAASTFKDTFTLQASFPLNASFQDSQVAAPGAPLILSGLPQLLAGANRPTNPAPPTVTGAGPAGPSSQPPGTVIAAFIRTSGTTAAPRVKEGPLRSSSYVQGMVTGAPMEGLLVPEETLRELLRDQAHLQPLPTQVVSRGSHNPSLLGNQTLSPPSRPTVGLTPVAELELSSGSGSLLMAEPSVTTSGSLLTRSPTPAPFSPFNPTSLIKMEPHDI
# Chain of HSF1 (Q00613 whole entry): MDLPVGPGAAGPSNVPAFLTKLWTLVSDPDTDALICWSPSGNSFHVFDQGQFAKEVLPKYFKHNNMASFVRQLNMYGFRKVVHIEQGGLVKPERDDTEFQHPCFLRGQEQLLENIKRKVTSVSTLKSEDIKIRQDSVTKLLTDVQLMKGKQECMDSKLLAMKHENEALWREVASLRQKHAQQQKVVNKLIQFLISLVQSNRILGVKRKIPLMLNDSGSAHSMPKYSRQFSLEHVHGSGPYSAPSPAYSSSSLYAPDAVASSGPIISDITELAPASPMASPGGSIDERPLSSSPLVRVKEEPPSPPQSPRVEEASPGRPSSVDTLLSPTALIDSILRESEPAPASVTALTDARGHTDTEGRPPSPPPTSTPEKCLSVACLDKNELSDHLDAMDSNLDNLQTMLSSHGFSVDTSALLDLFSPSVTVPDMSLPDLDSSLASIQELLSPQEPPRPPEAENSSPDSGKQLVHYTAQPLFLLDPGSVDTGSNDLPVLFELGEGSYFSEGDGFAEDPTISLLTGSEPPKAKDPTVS
# Chain of ETV5 (P41161 whole entry): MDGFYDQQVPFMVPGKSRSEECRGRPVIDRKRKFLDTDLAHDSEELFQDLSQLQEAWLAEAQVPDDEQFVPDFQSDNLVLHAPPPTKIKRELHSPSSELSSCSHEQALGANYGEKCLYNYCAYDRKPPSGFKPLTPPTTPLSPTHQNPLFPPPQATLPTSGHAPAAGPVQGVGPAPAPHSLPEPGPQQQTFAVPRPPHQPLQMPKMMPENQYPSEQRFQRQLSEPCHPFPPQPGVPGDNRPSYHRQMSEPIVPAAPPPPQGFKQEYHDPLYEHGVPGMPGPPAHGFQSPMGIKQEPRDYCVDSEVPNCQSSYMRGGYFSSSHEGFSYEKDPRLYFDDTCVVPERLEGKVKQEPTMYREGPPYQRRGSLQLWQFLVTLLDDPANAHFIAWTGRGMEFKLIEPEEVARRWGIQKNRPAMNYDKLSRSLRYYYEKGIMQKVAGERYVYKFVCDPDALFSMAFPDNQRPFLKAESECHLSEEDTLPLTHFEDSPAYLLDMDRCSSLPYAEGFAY
# Chain of CRX (O43186 whole entry): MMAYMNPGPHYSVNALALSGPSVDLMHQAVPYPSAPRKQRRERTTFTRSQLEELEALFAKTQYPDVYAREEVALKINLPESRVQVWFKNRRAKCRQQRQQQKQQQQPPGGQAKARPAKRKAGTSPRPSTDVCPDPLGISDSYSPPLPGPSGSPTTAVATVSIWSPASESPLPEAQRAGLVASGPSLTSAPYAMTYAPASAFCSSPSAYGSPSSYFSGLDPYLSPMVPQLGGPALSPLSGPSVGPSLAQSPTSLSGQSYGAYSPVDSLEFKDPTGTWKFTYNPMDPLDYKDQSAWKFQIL
# Chain of SPIB (Q01892 whole entry): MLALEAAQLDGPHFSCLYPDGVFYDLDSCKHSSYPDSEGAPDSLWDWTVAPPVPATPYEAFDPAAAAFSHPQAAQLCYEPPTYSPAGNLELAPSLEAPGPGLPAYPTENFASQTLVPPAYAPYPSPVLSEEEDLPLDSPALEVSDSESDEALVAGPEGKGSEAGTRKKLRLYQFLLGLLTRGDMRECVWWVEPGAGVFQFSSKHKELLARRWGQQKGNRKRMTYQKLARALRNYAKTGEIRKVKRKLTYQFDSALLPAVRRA
# Chain of ETV1 (P50549 whole entry): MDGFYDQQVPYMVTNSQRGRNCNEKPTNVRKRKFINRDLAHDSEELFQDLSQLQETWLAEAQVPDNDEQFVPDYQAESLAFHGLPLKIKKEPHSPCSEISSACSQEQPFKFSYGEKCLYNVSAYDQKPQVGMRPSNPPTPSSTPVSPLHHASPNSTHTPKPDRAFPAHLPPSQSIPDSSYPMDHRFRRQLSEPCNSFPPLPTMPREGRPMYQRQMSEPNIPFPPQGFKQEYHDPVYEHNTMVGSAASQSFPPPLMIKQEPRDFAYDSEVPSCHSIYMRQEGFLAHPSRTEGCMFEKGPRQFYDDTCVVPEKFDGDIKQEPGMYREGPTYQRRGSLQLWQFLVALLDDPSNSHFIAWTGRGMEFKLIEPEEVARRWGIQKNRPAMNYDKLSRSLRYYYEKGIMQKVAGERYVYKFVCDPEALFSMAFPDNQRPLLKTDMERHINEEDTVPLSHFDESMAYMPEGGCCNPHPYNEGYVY
# Chain of ELF1 (P32519 whole entry): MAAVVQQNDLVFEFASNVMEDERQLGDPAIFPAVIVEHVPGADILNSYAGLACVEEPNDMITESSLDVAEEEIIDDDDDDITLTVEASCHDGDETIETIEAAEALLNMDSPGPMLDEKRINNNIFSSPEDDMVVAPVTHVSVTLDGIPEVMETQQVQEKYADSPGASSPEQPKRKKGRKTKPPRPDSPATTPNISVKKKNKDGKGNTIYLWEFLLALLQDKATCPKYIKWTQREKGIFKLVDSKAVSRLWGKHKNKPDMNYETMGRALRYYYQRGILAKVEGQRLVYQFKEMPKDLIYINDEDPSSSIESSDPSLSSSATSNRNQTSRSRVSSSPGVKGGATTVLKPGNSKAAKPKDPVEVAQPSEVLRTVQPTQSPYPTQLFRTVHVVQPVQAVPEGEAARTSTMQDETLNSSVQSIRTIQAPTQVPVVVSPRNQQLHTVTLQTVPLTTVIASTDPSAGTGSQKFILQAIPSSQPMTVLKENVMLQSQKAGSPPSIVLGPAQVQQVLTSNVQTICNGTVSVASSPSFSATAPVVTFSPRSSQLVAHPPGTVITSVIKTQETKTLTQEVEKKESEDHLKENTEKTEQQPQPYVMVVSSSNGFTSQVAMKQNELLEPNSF
sequence,measurement,setting,value
ATAAAT,binding signal,FLI1,"1.14 fold enrichment (6-mer frequency, TF over GST control)"
same,binding signal,ELK1,"1.15 fold enrichment (6-mer frequency, TF over GST control)"
same,binding signal,GABPA,"1.15 fold enrichment (6-mer frequency, TF over GST control)"
same,binding signal,ERG,"1.15 fold enrichment (6-mer frequency, TF over GST control)"
same,binding signal,ELF1,"1.15 fold enrichment (6-mer frequency, TF over GST control)"
same,binding signal,EHF,"1.14 fold enrichment (6-mer frequency, TF over GST control)"
same,binding signal,SPI1,"1.2 fold enrichment (6-mer frequency, TF over GST control)"
same,binding signal,SPIB,"1.23 fold enrichment (6-mer frequency, TF over GST control)"
same,binding signal,ELK3,"1.22 fold enrichment (6-mer frequency, TF over GST control)"
same,binding signal,FEV,"1.11 fold enrichment (6-mer frequency, TF over GST control)"
same,binding signal,ETV5,"1.22 fold enrichment (6-mer frequency, TF over GST control)"
same,binding signal,HSF1,"1.41 fold enrichment (6-mer frequency, TF over GST control)"
same,binding signal,SPIC,"1.16 fold enrichment (6-mer frequency, TF over GST control)"
same,binding signal,ELF4,"1.16 fold enrichment (6-mer frequency, TF over GST control)"
same,binding signal,ELK4,"1.17 fold enrichment (6-mer frequency, TF over GST control)"
same,binding signal,ETV2,"1.13 fold enrichment (6-mer frequency, TF over GST control)"
same,binding signal,ELF3,"1.24 fold enrichment (6-mer frequency, TF over GST control)"
same,binding signal,CRX,"1.75 fold enrichment (6-mer frequency, TF over GST control)"
same,binding signal,ETV1,"1.13 fold enrichment (6-mer frequency, TF over GST control)"
